One may read the AC50 as the midpoint of the concentration-response curve, whichever way the signal moves.

These results are taken from PubChem BioAssay (EPA / NIEHS).

Values joined by “and” are separate entries in the source; they are usually repeats but may differ in a detail not shown here. Equal entries are not always repeated. Records with an inconclusive call do not appear. Where a structure was tested more than once in an assay, its records may differ in their call. Active and inactive are the calls of the source. The calls were made as follows: active = hit-call score of the fitted dose curve at least 0.9, where 1 is the maximum; inconclusive = response in the unintended direction; inactive = score below 0.9.

A short description of assay [1]: ATG_XTT_Cytotoxicity: Cytotoxicity Assessment in the Attagene TRANS-FACTORIAL HepG2 Assay (AID 2283584).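 As to AC50: cells exposed to compound for 24 h before reading; active means loss of viability signal versus DMSO baseline.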 The procedure, abridged:
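Viability endpoint from XTT after 24 h chemical exposure of reporter-transfected human HepG2 liver cells; signal loss fitted relative to DMSO negative control.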

The nature of assay [2]: TOX21_p53_BLA_p2_viability: Viability Assessment in the Tox21 HCT-116 p53 Agonism Beta-lactamase Assay, Phase 2 (AID 2283591).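 Also: compound exposure lasted 16 h at 37 °C; actives lower the ATP signal meaning cytotoxicity.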 The procedure, abridged: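 HCT116 p53-bla cells, 4000/well, dosed after 5 h plating (217-fold dilution of DMSO stocks) and incubated 16 h at 37C. Viability taken as cellular ATP by CellTiter-Glo luminescence after 30 min RT; signal loss marks cytotoxicity.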

Assay [3] addresses Cellular tumor antigen p53 (Homo sapiens) (UniProt P04637). Description: TOX21_p53_BLA_p2_ratio: Tox21 HCT-116 p53 Agonism Beta-lactamase Assay, Ratio, Phase 2 (AID 2283592). Summed up:
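Gain-of-signal p53 agonism was scored from the beta-lactamase FRET ratio (460/530 nm, 405 nm excitation) in HCT116 cells treated 16 h at 37C, 5% CO2, with DMSO serving as negative control and baseline.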

Assay [4] can be described thus: TOX21_p53_BLA_p3_viability: Viability Assessment in the Tox21 HCT-116 p53 Agonism Beta-lactamase Assay, Phase 3 (AID 2283593).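 Also: cells exposed to compound for 16 h before reading.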 The procedure, abridged:
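HCT116 cells, 4000/well, dosed 5 h after plating by pin transfer (217-fold dilution from DMSO stock) and incubated 16 h at 37C, 5% CO2. Viability read as ATP luminescence with CellTiter-Glo after 30 min at room temperature.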

The target in assay [5] is Cellular tumor antigen p53 (Homo sapiens) (UniProt P04637). Description: TOX21_p53_BLA_p3_ratio: Tox21 HCT-116 p53 Agonism Beta-lactamase Assay, Ratio, Phase 3 (AID 2283596). Summed up: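 HCT116 p53-bla cells (4000/well) given compound in DMSO (217-fold dilution) after 5 h, incubated 16 h at 37C. CCF4-AM substrate 2 h at room temperature; 460/530 nm emission ratio, gain fitted against DMSO.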

Assay [6] in a line: TOX21_p53_BLA_p4_viability: Viability Assessment in the Tox21 HCT-116 p53 Agonism Beta-lactamase Assay, Phase 4 (AID 2283597).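 Also: hits lower the luminescence signal meaning cytotoxicity.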 Summed up:
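Following a 16 h exposure at 37C, the treated HCT116 wells were first read for the FRET ratio. They were then lysed with CellTiter-Glo, and ATP luminescence was recorded after 30 min at room temperature.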

Assay [7] concerns the target Cellular tumor antigen p53 (Homo sapiens) (UniProt P04637). Description: TOX21_p53_BLA_p5_ratio: Tox21 HCT-116 p53 Agonism Beta-lactamase Assay, Ratio, Phase 5 (AID 2283599). Summed up:
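HCT-116 p53-bla cells (4000/well) plated 5 h, dosed with compound (217-fold DMSO dilution) for 16 h at 37 C; CCF4-AM substrate 2 h at room temperature. Activity is the 460/530 nm emission ratio (405 nm excitation), fitted in gain-of-signal direction versus DMSO.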

Cellular tumor antigen p53 (Homo sapiens), sequence (P04637 whole entry, looked up): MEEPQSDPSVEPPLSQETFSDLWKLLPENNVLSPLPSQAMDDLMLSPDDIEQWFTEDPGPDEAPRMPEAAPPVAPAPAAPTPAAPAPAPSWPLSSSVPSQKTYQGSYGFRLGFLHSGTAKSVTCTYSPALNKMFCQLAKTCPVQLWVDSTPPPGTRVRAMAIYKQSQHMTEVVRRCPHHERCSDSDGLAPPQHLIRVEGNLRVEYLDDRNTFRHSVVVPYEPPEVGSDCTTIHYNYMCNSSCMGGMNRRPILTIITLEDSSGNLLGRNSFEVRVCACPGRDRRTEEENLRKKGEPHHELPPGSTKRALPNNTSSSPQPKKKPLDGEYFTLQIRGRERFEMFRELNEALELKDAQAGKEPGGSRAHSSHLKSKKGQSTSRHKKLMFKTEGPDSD

Turning to `COC(O)c1ccccc1` (stereo not drawn), the result in assay [1] was inactive.

For `Nc1ccn([C@@H]2O[C@H](CO)[C@@H](O)C2O)c(=O)n1` (stereo partly drawn), in assay [1], the outcome was inactive.

`CC(C)(c1ccc(Oc2ccc(N)cc2)cc1)c1ccc(Oc2ccc(N)cc2)cc1`: the AC50 in assay [1] was 48.6 µM (active).

For `C=COC(=O)C(C)(C)CCCCCC`, the result in assay [1] was inactive.

`CC(C)CCOCCC(C)C`: the outcome in assay [1] was inactive.

`CCCCCCCCCCCC(=O)O`: in assay [1], the call was inactive.

With `O=C1c2ccc(O)c(O)c2C(=O)c2c(O)ccc(O)c21`, in assay [1], the compound was classed as inactive.

For the compound `CN(C)c1ccc(C(=C2C=CC(=[N+](C)C)C=C2)c2ccccc2)cc1`, the AC50 in assay [1] was 10.1 µM (active) and 7.71 µM (active); in assay [2], 1.83 µM (active); in assay [3] it was 9.06 µM (active) and 39.7 µM (active); in assay [4] it was 1.15 µM (active); in assay [5], 15.1 µM (active); in assay [6] it was 1.36 µM (active) and 23 µM (active). The AC50 in assay [7] is 19.2 µM (active). The result in assay [2], in assay [4], in assay [5] and in assay [7] was inactive.

As to `CC1=CC(=O)c2ccccc2C1=O`, the outcome in assay [1], in assay [2], in assay [3], in assay [6] and in assay [7] was inactive. Besides, the AC50 was 51.1 µM (active) in assay [2]; 35.7 µM (active) and 36.7 µM (active) in assay [4]; 29.7 µM (active) and 41.4 µM (active) in assay [5]; 72.7 µM (active) in assay [6]; 40.7 µM (active) in assay [7].
